In the library only some 1.8% were active in any assay of this set; here they are far more common.
MBNL1-CUG inh = qHTS Assay for Inhibitors of MBNL1-poly(CUG) RNA binding; Muscleblind-like protein 1 (Homo sapiens), Q9NR56; TR-FRET MBNL1-His/biotin-(CUG)12 binding, 665/545 ratio; Potency, µM (series often up to 57.5 µM), without a hit: top-dose activity change, negative = inhibition, most hits filed as inhibitors; actives 0.036% (n = 280,000); AID 2675, 2010; active means well fitted inhibition curve with a large enough effect in the signal ratio, with a control signal flat, not every such curve was filed as active; inconclusive means small, poorly fitted or top-dose-only effect, or effect the other way, or a change in a side signal; inactive means no such curve, though single readings can be large or run the other way; the % refers to the signal ratio; further: potency means the concentration at half of the fitted maximal effect; on the % scale 0 is the no-effect control and ±100 the full control effect
Target sequence (Q9NR56 whole entry, looked up): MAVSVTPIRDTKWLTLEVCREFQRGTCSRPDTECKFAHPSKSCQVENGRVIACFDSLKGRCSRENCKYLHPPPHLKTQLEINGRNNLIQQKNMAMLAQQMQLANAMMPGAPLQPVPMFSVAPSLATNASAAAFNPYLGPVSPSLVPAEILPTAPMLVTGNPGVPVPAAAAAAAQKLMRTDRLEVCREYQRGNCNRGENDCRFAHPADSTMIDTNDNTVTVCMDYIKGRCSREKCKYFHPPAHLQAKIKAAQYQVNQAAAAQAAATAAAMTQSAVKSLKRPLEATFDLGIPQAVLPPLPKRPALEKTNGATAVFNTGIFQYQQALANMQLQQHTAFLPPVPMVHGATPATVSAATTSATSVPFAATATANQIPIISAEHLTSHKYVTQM
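Inhibition of protein-RNA binding appears as loss of TR-FRET between terbium anti-His antibody on MBNL1-His and streptavidin-XL665 on biotin-(CUG)12. Activity is normalized to buffer-only and uninhibited-complex controls.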
TCR activator = Activators of T cell receptors: qHTS campaign; Potency, µM (titrated, usually from 9.22 µM), for inactives: top-dose activation of IL-2 secretion, actives largely listed as activators; primary human leukocytes, anti-CD3, IL-2 HTRF, 48 h; 330,000 tested, under 10 active; further: % of control where 0% means no effect
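Readout: HTRF IL-2, Eu-cryptate/d2 antibody pair, 320nm excitation, 665nm emission. Stimulus: a-CD3 beads, no co-stimulation. Cells: primary human leukocytes. Exposure: 48 hr with compound.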
Mito fusion yeast = qHTS Assay for Small Molecule Inhibitors of Mitochondrial Division or Activators of Mitochondrial Fusion; S. cerevisiae fusion-defective mutant growth rescue, CellTiterGlo 48 h; Potency, µM (doses to about 46.1 µM), without a hit: at the top dose growth rescue (activation), most hits filed as activators; actives 0.23% (n = 320,000); AID 485298, 2010; further: potency means the concentration at half of the fitted maximal effect; % of control where 0% means no effect; nearly all actives have a fitted effect of over 45% in size
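Read-out: ATP-based luminescence (CellTiterGlo, 10 min ambient) reporting growth of fusion-defective ts yeast after 48 hours at 37C on glycerol/ethanol YPEG medium in the presence of compound.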
AT treatment = qHTS Assay for Identifying a Potential Treatment of Ataxia-Telangiectasia; Potency, µM (top dose mostly 57.5 µM), for the others: top-dose activation, hits mostly activators; actives 0.19% (n = 320,000); AID 485349, 2010; F2112 A-T fibroblasts, KAP-1 phosphorylation AlphaLISA; neocarzinostatin DNA damage 30 min before lysis; further: potency means the concentration at half of the fitted maximal effect; % of control where 0% means no effect; nearly all actives have a fitted effect of over 45% in size
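ATM-like activity read as KAP-1 phosphorylation via AlphaLISA donor/acceptor antibody pairs after lysis and 6 hr at 25C. Cells were ATM-null patient fibroblasts (F2112, hTERT), dosed 60 min, then exposed to the DSB inducer NCS for 30 min.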
Glioma ERSR ind = qHTS for Inducers of the Endoplasmic Reticulum Stress Response (ERSR) in Human Glioma: qHTS; actives 0.02% (n = 420,000); Potency, µM, without a hit: top-dose activation, actives largely listed as activators; U87-MG GRP78 promoter luciferase reporter, 16 h; further: potency means the concentration at half of the fitted maximal effect; series mostly up to about 76 µM; % of control where 0% means no effect; nearly all actives have a fitted effect of over 35% in size
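ERSR induction read as luciferase luminescence (Bright-Glo, 10 min at room temperature) in stably transfected human U87-MG glioma cells exposed to compounds for 16 h, using GRP78 as sensor.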
ClpP mod = qHTS Assay for Activators of ClpP; ATP-dependent Clp protease proteolytic subunit (Bacillus subtilis (strain 168)), P80244; purified B. subtilis ClpP, FRET peptide cleavage, 20 min; Potency, µM (series often up to 57.5 µM), for the others: at the top dose activity change, negative = active; actives 1.9% (n = 340,000); AID 651965, 2013; active means well fitted falling curve with a large enough effect; inconclusive means small, poorly fitted or top-dose-only effect; inactive means no such curve, though single readings can be large or run the other way; further: potency means the concentration at half of the fitted maximal effect; the source files actives as falling curves though it sought activators and does not explain the sign; nearly all actives have a fitted effect of over 65% in size
Target sequence (P80244 whole entry, looked up): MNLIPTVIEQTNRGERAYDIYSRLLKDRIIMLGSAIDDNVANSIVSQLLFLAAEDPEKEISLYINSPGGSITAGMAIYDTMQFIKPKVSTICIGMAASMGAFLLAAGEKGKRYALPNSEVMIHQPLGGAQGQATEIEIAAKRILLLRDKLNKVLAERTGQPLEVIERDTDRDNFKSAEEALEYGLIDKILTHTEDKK
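ClpP 10 microg/mL final, pH 8 Tris/KCl buffer with BSA, glycerol, Tween-20; compound pinned in; FRET-FV substrate; RT 20 min; Ex320/Em430; ΔFRET vs ADEP 5.8 microM, DMSO, no enzyme.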
* marks the source's active call; other numbers are inactive results; u = inconclusive; x = not tested or not shown; [ ] = another dose, or the depositor's remark. Unless noted, the call rests on the fitted dose curve; in most records, active means well fitted curve in the direction sought with a large enough effect; inconclusive means small, poorly fitted or top-dose-only effect, or another doubt; inactive means no such curve, though single readings can be large; an effect the other way counts as inactive or inconclusive.

SMILES	MBNL1-CUG inh	TCR activator	Mito fusion yeast	AT treatment	Glioma ERSR ind	ClpP mod
O=[N+]([O-])c1ccc2c(c1)S(=O)(=O)C=C2	x	x	-112%	x	-15%	x
COc1ccc(C2C(C(=O)N3CCOCC3)=C(C)NC3=C2C(=O)CC(C)(C)C3)c(OC)c1 (configuration not stated)	5%	-1%	1%	1%	-3%	16µM*
Clc1cccc(-n2ncc3c(NCCCN4CCOCC4)ncnc32)c1	x	x	x	x	0%	-5%
CCN1CCc2c(C#N)c(N3CCOCC3)nc(NCc3ccccc3)c2C1	8%	-9%	-2%	x	-3%	2%
Cc1ccn2c(NC(=O)C(C)(C)Oc3ccc(Cl)cc3)c(-c3cccs3)nc2c1	x	3%[46.1 µM]	u	1%	-1%	32µM*
CO/N=C1/CC2(CC3CC(C/C=C(/C)CC(C)/C=C\C=C4\COC5C(O)C(C)=CC(C(=O)O3)C45O)O2)OC(/C(C)=C/C(C)C)C1C (configuration not stated)	x	x	x	x	-11%	x
O=C1c2ccccc2NC(c2ccccc2)N1Cc1ccco1 (configuration not stated)	5%	0%	1%	7%	-2%	28µM*
COc1ccccc1C(=O)Nc1ccc(Oc2ncnc3sc(-c4ccccc4)cc23)cc1	5%	-3%	1%	3%	-4%	10µM*
COc1ccccc1-n1cc(C(=O)NCC(=O)N2CCN(c3ccccn3)CC2)c2ccccc2c1=O	2%	-6%	4%	22µM*	-3%	u
CSc1ccc(CNCCCSc2ncccn2)cc1	-8%	x	2%	2%	-4%	8.9µM*
Cc1ccc2cc(CNC(C)CO)c(N3CCC(O)CC3)nc2c1 (configuration not stated)	x	x	x	x	-6%	x
CC(C)Nc1nc(NCCOc2ccccc2Cl)c2sc(-c3ccccc3)cc2n1	x	x	x	x	0%	25µM*
CCNC(=O)[C@@H]1CCCN1C(=O)[C@H](CCCN=C(N)N)NC(=O)[C@H](CC(C)C)NC(=O)[C@@H](Cc1c[nH]c2ccccc12)NC(=O)[C@H](Cc1ccc(O)cc1)NC(=O)[C@H](CO)NC(=O)[C@H](Cc1c[nH]c2ccccc12)NC(=O)[C@H](Cc1cnc[nH]1)NC(=O)[C@@H]1CCC(=O)N1	x	x	x	x	-12%	x
CC(C)C(=O)NC(c1ccco1)c1c(O)ccc2ccccc12 (configuration not stated)	-3%	2%	-1%	5%	-2%	22µM*
Brc1c(CSc2nncn2-c2ccccc2)nc2ncccn12	10%	-9%	1%	x	-3%	10µM*
Cc1cc(C(=O)O)c(=O)[nH]c1C	0%	-10%	3%	3%	-4%	25µM*
CCCCn1c(-c2ccco2)n[nH]c1=S	-10%	-1%[46.1 µM]	1%	-4%	-1%	22µM*
Cc1c(C(=O)NCC2(N3CCOCC3)CCCC2)cnn1-c1nccc(-c2ccccc2F)n1	x	x	x	x	-4%	x
Cc1cc(F)ccc1S(=O)(=O)Nc1ccccc1C(=O)Nc1ncn[nH]1	-1%	1%	9%	9%	-5%	32µM*
Cc1cc(OCC(=O)N2CCN(c3ccccn3)CC2)c(C)cc1Br	-7%	-9%	0%	16%	-5%	35µM*
Nc1c(Br)cc(C=O)cc1Br	x	x	x	x	-4%	-3%
Cc1oc2ccc(OCc3ccc(Br)cc3)cc2c1C(=O)O	-13%	0%	u	3.5µM*	-3%	x
COc1cccc(CNc2nc3cc(-c4cccc(Cl)c4)sc3c(=O)n2C)c1	x	x	x	x	0%	20µM*
Cc1nnc(N2C(=O)c3cccc4cccc(c34)C2=O)s1	u	7%	-10%	x	-2%	28µM*
O=S(=O)(c1ccc(Br)cc1)N1CCN(c2nc(-c3cccs3)nc3ccccc23)CC1	x	x	x	x	-2%	u
SMILES	MBNL1-CUG inh	TCR activator	Mito fusion yeast	AT treatment	Glioma ERSR ind	ClpP mod
CCOC(=O)CSc1nc(-c2ccc3c(c2)OCO3)ccc1C#N	12%	0%	7%	7%	0%	25µM*
COc1cc(-c2cc(-c3nnco3)c3ccccc3n2)cc(OC)c1OC	17%	7%	-10%	1%	0%	13µM*
O=C(O)c1cc(Cl)c2ccccc2c1O	16%	-7%	10%	8%	1%	28µM*
COc1cccc(/C=N/Nc2nc(Nc3ccc([N+](=O)[O-])cc3)nc(N3CCCC3)n2)c1O	4%	-2%	4%	-2%	-3%	x
O=C(c1cc2c(s1)-c1ccccc1OC2)N1CCc2ccccc2C1	85%	-4%	u	13%	3%	6%
c1ccc2c3c(cc(N4CCOCC4)c2c1)OC1(N2CCOCC2)CCCCC1O3 (configuration not stated)	14%	x	9%	15%	-2%	32µM*
O=C(NCc1ccc2c(c1)OCO2)c1ccc2c(c1)N(Cc1c(F)cccc1Cl)C(=O)CS2	5%	3%	-5%	6%	-3%	14µM*
CCOc1ccc(-c2nnn(CC(=O)N3CCCC(C)C3)n2)cc1 (configuration not stated)	1%	-1%	0%	-2%	0%	0%
CCN1CCCC1CNC(=O)c1cnn(-c2nccc(-c3ccco3)n2)c1C1CC1 (configuration not stated)	x	x	x	x	-7%	x
Cc1ccccc1-n1c(SCc2csc(Nc3ccccc3)n2)nnc1-c1cccnc1	2%	-7%[46.1 µM]	6%	-1%	-7%	-1%
CCc1ccccc1NC(=O)CN1CCN(C(=O)C(C)NC(=O)c2ccc(Cl)cc2)CC1 (configuration not stated)	x	4%	-2%	-1%	-4%	16µM*
FC(F)OC(Cl)C(F)(F)F (configuration not stated)	x	x	x	x	-1%	x
Cn1c(SCC(=O)Nc2nc3ccccc3s2)ncc(C(=O)Nc2ccc(Cl)cc2)c1=O	x	x	x	x	-4%	22µM*
Cc1ccccc1C(=O)NC(C)c1nnc2n1CCN(Cc1ccccc1F)CC2 (configuration not stated)	x	x	x	x	-4%	x
COc1ccc(-c2cn3c(n2)sc2cc(C(=O)NC4CCCCC4)ccc23)cc1	x	x	x	x	-3%	u
Nc1ccccc1C(=O)NC(=O)Nc1ccc(Oc2ncc(Br)cn2)c(Cl)c1	x	0%	x	x	-4%	22µM*
COc1cccc(C(=O)NCC(c2cccs2)N2CCc3ccccc32)c1 (configuration not stated)	x	-3%	16µM*	-2%	-4%	-3%
Nc1[nH]nc2nc(-c3ccccc3)[nH]c(=O)c12	-3%	-1%	-5%	-1%	-1%	-5%

Screens deposited in PubChem BioAssay by National Center for Advancing Translational Sciences (NCATS).
